# Source: PubChem BioAssay AID694 (Emory University Molecular Libraries Screening Center, 2007)
# The whole screen tested about 1,300 compounds, of which about 25 (2%) were called active. The rule behind the calls is not given here. The full list was thinned out, with actives kept by preference.
# Biological target: Estrogen receptor (Homo sapiens) (UniProt P03372)
# Test: blockers of coactivator recruitment to ERα – biochemical, LOPAC library, TR-FRET, primary screen (AID 694);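 note: receptor was agonist-bound with estradiol present during the assay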
# Details: TR-FRET ERalpha-coactivator peptide binding, stronger effect = higher value
# Estrogen receptor (Homo sapiens), sequence (P03372 whole entry, looked up): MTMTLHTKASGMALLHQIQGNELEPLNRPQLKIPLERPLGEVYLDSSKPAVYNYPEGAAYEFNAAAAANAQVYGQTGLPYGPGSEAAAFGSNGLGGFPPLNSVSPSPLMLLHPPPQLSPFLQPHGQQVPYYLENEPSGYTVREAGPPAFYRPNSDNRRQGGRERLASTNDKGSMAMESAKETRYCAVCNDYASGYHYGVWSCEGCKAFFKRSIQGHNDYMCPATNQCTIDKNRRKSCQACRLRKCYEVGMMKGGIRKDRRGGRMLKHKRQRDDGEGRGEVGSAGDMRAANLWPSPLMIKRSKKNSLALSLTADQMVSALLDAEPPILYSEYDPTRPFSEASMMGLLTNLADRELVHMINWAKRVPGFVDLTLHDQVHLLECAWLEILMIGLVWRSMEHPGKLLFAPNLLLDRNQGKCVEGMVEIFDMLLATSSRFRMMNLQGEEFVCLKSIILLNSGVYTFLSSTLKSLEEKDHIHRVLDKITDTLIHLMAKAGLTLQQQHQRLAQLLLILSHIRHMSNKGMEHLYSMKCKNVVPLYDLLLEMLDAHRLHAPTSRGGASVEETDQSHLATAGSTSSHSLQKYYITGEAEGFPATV
Structure (SMILES),inhibition (at 45 µM),"inhibition (inhibition, at 15 µM) [%]"
COc1ccccc1N1CCN(CCCNc2cc(=O)n(C)c(=O)n2C)CC1,4.48% (inactive),2.87
CC(=O)[C@H]1CCC2C3CC=C4C[C@@H](OS(=O)(=O)O)CC[C@]4(C)C3CC[C@@]21C (some centres undefined),0.32% (inactive),0.94
C/C(=C\c1ccc(C(=O)O)cc1)c1ccc2c(c1)C(C)(C)CCC2(C)C,40.9% (inactive),34.2
Nn1nnc2ccccc21,-3.33% (inactive),-2.11
C[n+]1cc2c3c(ccc2c2ccc4cc5c(cc4c21)OCO5)OCO3,7.36% (inactive),3.96
C[C@@H](CN1CCC(Cc2ccccc2)CC1)[C@@H](O)c1ccc(O)cc1,-2% (inactive),1.32
Cc1cccc(C)c1NC(=O)C[N+](C)(C)C,0.37% (inactive),-1.43
Oc1ccc(O)cc1,0.27% (inactive),-2.06
O=C(O)C1=CC(=C(c2ccc(O)c(C(=O)O)c2)c2ccc(O)c(C(=O)O)c2)C=CC1=O,88.6% [fluorescence artefact?] (active),76
CN(C)CCCO[C@@H]1[C@H]2OC(C)(C)O[C@H]2O[C@@H]1C(O)CO (some centres undefined),6.83% (inactive),-5.23
OCCN1CCN(CC/C=C2/c3ccccc3Sc3ccc(C(F)(F)F)cc32)CC1,3.87% (inactive),3.25
Cc1cc(N)c2ccccc2[n+]1CCCCCCCCCCCCCC[n+]1c(C)cc(N)c2ccccc21,73.8% [fluorescence artefact?] (active),65.9
Oc1ccc(-c2nc(-c3ccc(F)cc3)c(-c3ccncc3)[nH]2)cc1,-3.04% (inactive),-1.6
NC(=S)NCCCC(N)C(=O)O (centres undefined),-4.72% (inactive),3.62
O=c1c(O)c(-c2cc(O)c(O)c(O)c2)oc2cc(O)cc(O)c12,84% [fluorescence artefact?] (active),62.7
NC(=NCCC[C@H](N)C(=O)O)NO,3.2% (inactive),2.74
CN(C)CCN(Cc1cccs1)c1ccccn1,0.3% (inactive),3.28
CC(C)[C@@H]1NC(=O)[C@H](CCCCN)NC(=O)[C@@H](Cc2c[nH]c3ccccc23)NC(=O)[C@H](Cc2ccc(O)cc2)NC(=O)[C@H](C)N(C)C(=O)[C@H](Cc2ccccc2)NC1=O,5.89% (inactive),-1.62
NC(N)=[N+]1CCc2ccccc2C1,-8.81% (inactive),1.64
O=S(=O)(c1cccc2c(Cl)cccc12)N1CCCNCC1,-6.25% (inactive),-1.24
CCN1/C(=C/C(C)=O)Sc2ccc(OC)cc21,0.62% (inactive),-1.25
Cc1c(CC(C)(C)C(=O)O)n(Cc2ccc(Cl)cc2)c2ccc(F)cc12,9.14% (inactive),5.8
NC(N)=NCCC[C@H](N)C(=O)O,-2.21% (inactive),-4
CCCCCCCCCCCCCCSCC(=O)O,97.7% [fluorescence artefact?] (active),66.6
COC(=O)[C@H]1[C@H]2C[C@H]3c4[nH]c5ccccc5c4CCN3C[C@H]2CC[C@@H]1O,1.18% (inactive),3.29
CC(C)[N+](C)(CCOC(=O)C1c2ccccc2Oc2ccccc21)C(C)C,7.96% (inactive),8.56

Structure (SMILES),inhibition (at 45 µM),"inhibition (inhibition, at 15 µM) [%]"
Cn1cnc2c(NCc3ccccc3)nc(NCCO)nc21,3.75% (inactive),1.76
Cn1cc(C(F)(F)F)nc1-c1ccc(OCC(O)CNCCOc2ccc(O)c(C(N)=O)c2)cc1 (centres undefined),-4.07% (inactive),-6.05
CC#C[C@]1(O)CC[C@H]2[C@@H]3CCC4=CC(=O)CCC4=C3[C@@H](c3ccc(N(C)C)cc3)C[C@@]21C,4.52% (inactive),1.37
Cc1cc(NC(=O)Nc2ccc3c(ccn3C)c2)sn1,0.07% (inactive),-2
N=C(N)SCCc1cccc(CCSC(=N)N)c1,-4.03% (inactive),-3.18
COc1ccccc1NC(=O)Nc1nc(-c2cccnc2)nc2ccccc12,7.9% (inactive),4.04
N#CC(=C(\N)Sc1ccccc1N)/C(C#N)=C(/N)Sc1ccccc1N,-6.45% (inactive),-2.12
CC(C)C1C2CCC(C2)C1N (centres undefined),-15.6% (inactive),-0.95
CCCn1c(=O)c2c(ncn2C)n(CCC)c1=O,5.51% (inactive),-1.66
NC(CO)C(=O)NNCc1ccc(O)c(O)c1O (centres undefined),90.3% [fluorescence artefact?] (active),63.1
COc1ccc(/C=C/C(=O)Nc2ccccc2C(=O)O)cc1OC,3.42% (inactive),4.38
CCCCCC(O)CCCC(=O)O (centres undefined),-5.09% (inactive),11.3
CCCCC#Cc1nc(N)c2ncn([C@@H]3O[C@H](C(=O)NCC)[C@@H](O)[C@H]3O)c2n1,-0.57% (inactive),5.8
Nc1nc(OCc2ccccc2)c2[nH]cnc2n1,-3.48% (inactive),-5.45
COc1cc2c(cc1O)CC[C@@H]1[C@@H]2CC[C@]2(C)[C@@H](O)CC[C@@H]12,1.97% (inactive),3.36
NC(C(=O)N[C@@H]1C(=O)N2C(C(=O)O)=C(Cl)CS[C@H]12)c1ccccc1 (some centres undefined),-11.2% (inactive),-2.54
C[C@]12CCC(=O)C=C1CC[C@@H]1[C@@H]2[C@@H](O)C[C@@]2(C)[C@H]1CC[C@]2(O)C(=O)COC(=O)CCC(=O)O,0.81% (inactive),1.7
N#C/C(=C\c1ccc(O)c(O)c1)C(=O)NCCCNC(=O)/C(C#N)=C/c1ccc(O)c(O)c1,51.7% (inactive),37.2
N#C/C(=C\c1c[nH]c2ccccc12)C(=O)c1ccc(O)c(O)c1,4.91% (inactive),10.1
CC(=O)SCC[N+](C)(C)C,0.72% (inactive),-4.29
CCCc1c(OCCCOc2ccc(OCC(=O)O)cc2)ccc(C(C)=O)c1O,-1.06% (inactive),5.6
CC(C)COCC(CN(Cc1ccccc1)c1ccccc1)N1CCCC1 (centres undefined),-5.09% (inactive),4.06
O=C(/C=C/c1ccc(O)cc1)c1ccc(O)cc1O,10.8% (inactive),-3.98
Cn1c(=O)c2c(nc(/C=C/c3cccc(Cl)c3)n2C)n(C)c1=O,0.97% (inactive),-2.61
Brc1ccc([C@H]2CN3CCSC3=N2)cc1,-14.5% (inactive),-5.52
CC1=C(C(=O)O)N2C(=O)[C@@H](NC(=O)C(N)c3ccccc3)[C@H]2SC1 (some centres undefined),-5% (inactive),-4.71
